Source: publication PMC12136788
The full ranking holds about 5,800 sequences; the median of “enrichment r” is about 0.68, and the highest 2% start at about 11. Only a selection was taken, and the highest values are over-represented in it overall.

T1: UNK ZnF1-6 (called full-length) (human, UniProt Q9C0B0 30-357)
T1 sequence: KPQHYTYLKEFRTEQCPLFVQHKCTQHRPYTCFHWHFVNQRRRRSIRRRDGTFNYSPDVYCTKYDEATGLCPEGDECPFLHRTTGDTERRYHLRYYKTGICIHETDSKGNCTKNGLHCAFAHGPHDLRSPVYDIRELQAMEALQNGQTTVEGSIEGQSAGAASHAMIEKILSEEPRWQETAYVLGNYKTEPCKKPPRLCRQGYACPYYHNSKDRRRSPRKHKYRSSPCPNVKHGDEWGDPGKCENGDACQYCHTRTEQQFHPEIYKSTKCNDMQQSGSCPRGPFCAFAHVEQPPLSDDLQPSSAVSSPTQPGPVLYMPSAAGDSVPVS

B1: chr8:73046310:73046411:+|3pUTR|ENSG00000147601|msi1|FALSE|unique (ssRNA)
RNA: GGGAGUUCUACAGUCCGACGAUCUUGUAUUCUUUAAGAACCUUAUUUUGAUAAAAUGUAAAUUUGUUGAACCCUGCCACAUUUAGUAUCCCCACCCCCAAAUCCUGUUCCAAUGAAAAAAUUAAAACCUGAUACGAAAAAAAACAACAGAGGAUUGAGCAUCA
B2: chr2:96301550:96301651:-|CDS|ENSG00000144028|msi1|FALSE|unique (ssRNA)
RNA: GGGAGUUCUACAGUCCGACGAUCAAGGCGAAAGGAGAUUGACCUGCUGCUGGGUCAAACAGAUGAUACCAGAUACCAUGUGCUAGUGAACCUGGGCAAAAAGAUCACAGACUAUGGUGGAGAUAAGGAAAUCCAAAAUAUGGGCAACAGAGGAUUGAGCAUCA
B3: chr7:76302746:76302847:+|CDS|ENSG00000106211|unk|total|mutant (ssRNA)
RNA: GGGAGUUCUACAGUCCGACGAUCGUCCCCUUCUCGCUCCUGCGGGGCCCCAGCUGGGACCCCUUCCGCGACUGGUACCCGCACCGCCGCCUCUUCGACCAGGCCUUCGGGCUGCCCCGGCUGCCGGAGGAGUGGUCGCAGUGGCAACAGAGGAUUGAGCAUCA
B4: chr7:56101660:56101848:-|3pUTR|ENSG00000106153|msi1|total|mutant (ssRNA)
RNA: GGGAGUUCUACAGUCCGACGAUCUGGAGAGAUGGAAAAUCAGCUCUCAUAACUAAGUUAAUUCCGUAUAAAAACCGAAUUGACCGUGAGGGUAUAAAGUGUAACCAUCAGUUAAACCUCUCCUGUCAUUCCUGGCUUCCUUGCCAACAGAGGAUUGAGCAUCA
B5: chr11:2928445:2928542:-|3pUTR|ENSG00000181649|msi1_unk|FALSE|overlapping (ssRNA)
RNA: GGGAGUUCUACAGUCCGACGAUCAUUGGACUAUCUAAUAUCUAUGUAUUUAUUUCGCUGGUUCUUUGUAGUCACAUAUUUUAUAGUCUUAAUAUCUUGUUUUUGCAUCACUGUGCCCAUUGCAAAUAAAUCACUUGGCCAGUUCAACAGAGGAUUGAGCAUCA
B6: ENSG00000070961:be:win_1401|CDS|ENSG00000070961|bound_else_gene|NA|bound_elsewhere_windowed (ssRNA)
RNA: GGGAGUUCUACAGUCCGACGAUCAAAUGCUACAGCUAUUUGUUCAGAUAAAACAGGAACUUUGACAAUGAACAGAAUGACAGUCGUUCAAGCUUACAUAAAUGAAAAACAUUAUAAAAAGGUUCCUGAACCAGAAGCUAUUCCCAACAGAGGAUUGAGCAUCA
B7: chr1:52238154:52238269:+|CDS|ENSG00000157077|unk|total|mutant (ssRNA)
RNA: GGGAGUUCUACAGUCCGACGAUCUCUGACCGUCCCGCCAGUGUCUGUUCCCCUUCACAAUUAAAGGAUGACGGAAGUACCGGCCGAGACCCCUCCAUGUCUGCGAUUACAAGUUUAACGGUUGAUUCAGUAAUCUCAUCCCAGCAACAGAGGAUUGAGCAUCA
B8: chr2:88557131:88557241:-|3pUTR|ENSG00000172071|msi1|total|mutant (ssRNA)
RNA: GGGAGUUCUACAGUCCGACGAUCGAGGACAAGCCGCACAAACUGUAUAACGGUUUAUGUCCGCCGUUUUACCGUCCUAUUUGCCGCAUUCAACCGCUUUAUUCCUCCGAUGGUUCCCGGGUGGGUUUACAGCUUUUUGUACUUCAACAGAGGAUUGAGCAUCA
B9: chr8:65707876:65707977:+|CDS|ENSG00000066855|unk|FALSE|unique (ssRNA)
RNA: GGGAGUUCUACAGUCCGACGAUCCCUGCUGCCCUCAUAGCAGAGGCUCUGAAAAAGAAAUUUGCUUAUCGGUAUCGAAGUGAUAGCCAAGAUGAAGUUGAAAAAGGAAUUCCAAAGUCUGAAUCAGAGGCCACCUCAGAGAGACAACAGAGGAUUGAGCAUCA
B10: ENSG00000112365:stop:overlap|stop_codon|ENSG00000112365|stop_codon|NA|stop_codon (ssRNA)
RNA: GGGAGUUCUACAGUCCGACGAUCUCUACACACUGGCAAGAAGCCUUUCUCCUGCCCUGAGUGUAACUUACAGUUUGCUCGCUUAGACAACUUGAAGGCUCACUUGAAAAUUCAUAGCAAGGAGAAGCAUGCUUCAGAUGCCAGCAACAGAGGAUUGAGCAUCA
B11: chr10:30820206:30820444:-|three_prime_utr|ENSG00000183621|control|control|control (ssRNA)
RNA: GGGAGUUCUACAGUCCGACGAUCCUUAUCUAAUCUCCAAAUGAAGAAUGGGCCCAUCUGACAUAUCCUAUGAGCACAAAGCUUAGGGGACUCUUCACCGAAACCUAGACAAAUAUUUGAAUGCAUUUUUUUUUUUUUUUUUUGCAACAGAGGAUUGAGCAUCA
B12: ENSG00000066933:stop:overlap|stop_codon|ENSG00000066933|stop_codon|NA|stop_codon (ssRNA)
RNA: GGGAGUUCUACAGUCCGACGAUCAUAGCUCAGAGAAUUUGAAUAUGGAGUCUGAAUAUGCUAUCUCUGAGAAAUCAGAAGCUUAGCCCUUAGCUCCCUGAAGACAGCUGGCAAGUCUGAACCUUCCAGCAAGUUGCGAAAGCACAACAGAGGAUUGAGCAUCA
B13: ENSG00000107863:be:win_3701|CDS|ENSG00000107863|bound_else_gene|NA|bound_elsewhere_windowed (ssRNA)
RNA: GGGAGUUCUACAGUCCGACGAUCUCUUCACAAAUGAUAAAUAUGCUGAUUUUAUUGAAGCCAAUCGUAAAGAAGAUCCUCUAGAUCGUCUGAAAACAUUAAAAAGACUAAUUCACGAUUUGCCUGAACAUCAUUAUGAAACACCAACAGAGGAUUGAGCAUCA
B14: chr5:43486917:43487111:-|CDS|ENSG00000172244|control|control|control (ssRNA)
RNA: GGGAGUUCUACAGUCCGACGAUCUUAUAAACCAGGAUCUUCAGAAACCUUGCUAGGAGAAGUUAAUGAAAAUAGAGUAUCAAUAGCAUUGAAAAAAACCUCUGAAAUCCUUCACGAUAUUGACUGUCUUCUAUCAAACUCUAACAACAGAGGAUUGAGCAUCA

Target: T1, UNK ZnF1-6 (called full-length)
Experiment: nsRBNS (natural sequence RNA bind-n-seq); RBNS binding buffer (assumed for nsRBNS): 25 mM Tris pH 7.5, 150 mM KCl, 3 mM MgCl2, 0.01% Triton X-100, 500 ug/ml BSA, 20 U/ml SUPERase-In, 4 C; UNK is unkempt and MSI1 is Musashi-1; names of the RNAs are library labels; protein concentration not given here; high values mean tight binding

Row | Binder | binding signal [enrichment R]
1 | B1 | 2.26
2 | B2 | 0.578
3 | B3 | 2.16
4 | B4 | 0.253
5 | B5 | 5.74
6 | B6 | 0.274
7 | B7 | 0.482
8 | B8 | 0.471
9 | B9 | 0.424
10 | B10 | 0.948
11 | B11 | 27.7
12 | B12 | 15.4
13 | B13 | 0.382
14 | B14 | 0.69
